# According to PubChem BioAssay AID588405 (Sanford-Burnham Center for Chemical Genomics, 2011):
# In all, about 360,000 compounds went through this assay and about 6,200 (1.7%) were called active. The entries come from a sample that favours actives as a whole. Unmarked numbers belong to inactive results.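 The calls were made as follows: active = inhibition of at least 50% at 20 µM; inactive = the rest.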
# Test: Peg3 promoter-driven luciferase inhibitors, primary screen, cell-based, HeLa, luciferase luminescence (AID 588405)
# Conditions: HeLa PEG-Prom luciferase reporter, overnight, at 20 µM, hits give high values
row,SMILES,inhibition
1,COc1ccc(C(=O)/C=C/Nc2ccccn2)cc1,63% (active)
2,C=CCn1c2c(c3ccccc31)CCC2,2.5%
3,COc1ccc(C2CC(c3cccc(OC)c3)=NN2c2ccc(S(N)(=O)=O)cc2)cc1 (configuration not stated),-21.8%
4,COCc1cc(=O)n2[nH]c(C)c(-c3ccccc3)c2n1,2.19%
5,COc1cccc(-c2cc3nc(NCCOc4ccccc4Cl)n(C)c(=O)c3s2)c1,-22%
6,COc1ccc(-c2oc3ncnc(NCCCO)c3c2-c2ccc(OC)cc2)cc1,56.5% (active)
7,CSC1=NCCN1C(=O)c1ccc(S(=O)(=O)N2CCOCC2)cc1,-13.6%
8,OC[C@@H]1CN(Cc2ccc(Cl)cc2)C[C@H](n2cnc3c(NCc4ccncc4)ncnc32)O1,8.27%
9,O=S(=O)(c1cccs1)N1CCN(Cc2ccccc2)CC1,0.76%
10,O=c1c2sccc2nc(SCc2cc(=O)n3ccccc3n2)n1-c1ccc(Br)cc1,40.8%
11,CN(CCO)C(=O)c1nc[nH]c1C(=O)N(C)Cc1ccccc1,-1.65%
12,O=C(/C=C/c1ccc(Cl)c([N+](=O)[O-])c1)c1cccnc1,105% (active)
13,O=C(Oc1ccc(-c2nc(-c3ccccn3)no2)cc1)c1ccccc1,66.5% (active)
14,Brc1ccc(Nc2c3c(nc4ncnn24)CCC3)cc1,22.3%
15,CN(C)CCNC(=O)/C(=C/c1cccc([N+](=O)[O-])c1)NC(=O)c1ccccc1,7.34%
16,Nc1ccccc1SC(C[N+](=O)[O-])c1ccccc1 (configuration not stated),63.5% (active)
17,Cc1cc(C)n2nc(C(=O)OC(C)C(=O)c3cc(C)c(C)cc3C)nc2n1 (configuration not stated),-10.9%
18,O=C1CCNCCN1[C@H](CO)Cc1ccccc1,3.53%
19,COc1ccc(NC(=O)C2Cc3c(-c4ccc(Cl)cc4)ccnc3O2)cc1 (configuration not stated),22.6%
20,O=C(Nc1ccc(Cl)cc1)C1Cc2c(-c3ccc4c(c3)OCO4)ccnc2O1 (configuration not stated),29%
21,OC[C@@H]1CN(Cc2ccc3c(c2)OCO3)C[C@H](n2cnc3c(NCc4ccco4)ncnc32)O1,-2.19%
22,Cc1[nH]c(=O)c(C(=O)/C=C/c2ccccc2)c2c1CCCC2,102% (active)
23,CCOC(=O)CCCNC(=O)CN1C(=O)NC(CCc2ccccc2)C1=O (configuration not stated),1.97%

row,SMILES,inhibition
1,CNc1cc(-c2c(OC)cccc2OC)ncn1,-4.17%
2,CCOCCC(=O)Nc1ccc2c(c1)c(=O)n(C)n2-c1ccc2ccccc2c1,-14.8%
3,CSc1n[nH]c(=S)n1N,12.2%
4,CC(C)OC(=O)c1ccc(NCc2cc(O)ccc2O)cc1Cl,64% (active)
5,O=C(c1snnc1-c1ccccc1)N1CCOCC1,11.7%
6,CCOC(=O)C1=C(CCc2ccccc2)NC(=O)NC1c1ccc2ccccc2c1 (configuration not stated),40.3%
7,O=C(c1ccc(F)cc1)c1c[nH]c(C(=O)NCc2cccnc2)c1,18%
8,CCCC/C=C/c1cccc2nncn12,2.91%
9,COc1cncc(-c2cnc3sc(NCCc4ccccn4)nn23)c1,37.3%
10,CCCNC(=O)c1cc(C2CCCCN2S(=O)(=O)c2ccc(C#N)cc2)on1 (configuration not stated),-6.28%
11,CN(Cc1ccc(F)cc1)C(=O)CN1C(=O)c2ccccc2S1(=O)=O,1.25%
12,Cc1nc2c(OCc3ccc(Cl)cc3Cl)cccn2c1N(C)CC1CC1,27.9%
13,CCOC1=C2CN(S(=O)(=O)c3ccc(C)cc3)[C@H](c3cccs3)C[C@H]2[C@H]2C(=O)N(c3ccccc3)C(=O)[C@H]2C1,-59.4%
14,Cc1nc2ccccc2c2oc(C(=O)NCCCN3CCC(C)CC3)cc12,-9.23%
15,CCN(CC)CCN(C(=O)c1ccc2c(c1)CCCC2)c1nc2c(OC)cccc2s1,-7.74%
16,CCOC(=O)[C@H]1Nc2ccc(Cl)cc2[C@@H]2[C@H]1C1CC(c3ccccc31)N2C(=O)OCc1ccccc1 (some centres not stated),26.4%
17,COC(=O)CNC(c1ccccc1Cl)c1cc(Br)ccc1NC(=O)CCN1CCOCC1 (configuration not stated),20.5%
18,O=C(CN1C(=O)c2ccccc2S1(=O)=O)N1CCc2ccccc21,94.5% (active)
19,CCCOc1ccc(F)cc1-c1cc(C(=O)Nc2ccc(F)cc2)[nH]n1,-8.32%
20,CCNC(=O)C1CCCN(C(=O)c2cc(F)ccc2C)CC1 (configuration not stated),2.54%
21,CCCCC(=O)NC(c1ccc(OC)c(OC)c1)c1ccc2cccnc2c1O (configuration not stated),60.4% (active)
22,CC1(C(=O)NS(=O)(=O)Cc2cccc(Cl)c2)CCN1C(=O)Cc1ccc(Cl)cc1Cl (configuration not stated),-1.37%
23,OCCN1CCN(C(=S)c2ccc(-c3ccccc3)cc2)CC1,51.7% (active)

row,SMILES,inhibition
1,COc1ccc(OCC(O)CNCCNc2nccc(C(F)(F)F)n2)cc1 (configuration not stated),1.34%
2,O=C(O)c1ccc(N/N=C/c2ccc3ncccc3c2)cc1,70.7% (active)
3,CSc1ccc(C(=O)C2CCCN(C(=O)c3ccc(C)nc3)C2)cc1 (configuration not stated),1.04%
4,CC1CCCN(C(=O)CN2C(=O)c3ccccc3S2(=O)=O)C1 (configuration not stated),-95%
5,COc1ccccc1CCNC(=O)C1CCN(C(=O)/C=C/c2ccccc2)CC1,-46.9%
6,O=[N+]([O-])c1c(NCCO)cc(Sc2nc3ccccc3s2)c2nonc12,102% (active)
7,O=C(NCc1cccc(C(F)(F)F)c1)c1ccc2sc(COCCO)nc2c1,-51.8%
8,CCOc1cc(-c2conc2N)cc(OCC)c1OCC,10.1%
9,Cc1ccc(-c2nc3ccc(Br)cn3c2Cc2ccccc2C(F)(F)F)cc1,-138%
10,CCCNC(=O)C1(C)CCN(Cc2csc(-c3ccc(Cl)cc3)n2)C1 (configuration not stated),-23.7%
11,CCN(CC)c1ncnc2c1ncn2[C@H]1CN(Cc2cccs2)C[C@@H](CO)O1,5.39%
12,COc1cccc(-c2cnc(C(O)c3ccccc3OC)[nH]2)c1 (configuration not stated),-9.16%
13,COc1cc(/C=C/C2=CC(C)(C)NC(=S)N2)cc(OC)c1OC,4.8%
14,CNc1cnc(-c2cc(OC)c(OC)c(OC)c2)cn1,-13.3%
15,Cc1csc2ncc(C(=O)N(Cc3ccccc3)c3ccccn3)c(=O)n12,81.4% (active)
16,COc1ccc(Cl)cc1C=CC=Nc1ccc(S(N)(=O)=O)cc1,7.02%
17,O=C(O)CC1S/C(=N\N=C/c2ccccc2O)N(c2ccc(O)cc2)C1=O (configuration not stated),-0.29%
18,Cc1cccc(-n2ncc3c(=O)[nH]c(SCC(=O)Nc4cc(C)on4)nc32)c1,15.5%
19,NC(=O)CC[C@@H]1NC(=O)[C@H](CO)NC(=O)c2cc([N+](=O)[O-])cc(I)c2NCC[C@@H](C(N)=O)NC1=O,4.02%
20,COc1ccc2c(CN3CCN(S(=O)(=O)c4cccs4)CC3)cc(=O)oc2c1,0.03%
21,CCOC(=O)C1(C)CCCN(C(=O)c2ccc(N(C)C)cc2)C1 (configuration not stated),0.13%
22,N#Cc1cccc(NC(=O)c2cc(C3CCCCN3C(=O)CCc3ccccc3)on2)c1 (configuration not stated),23.6%
23,Cc1ccc(C(=O)N/C(=C\c2ccco2)C(=O)NC2CCS(=O)(=O)C2)cc1 (configuration not stated),16.9%

row,SMILES,inhibition
1,O=[N+]([O-])/C=C/c1ccc2c(ccn2Cc2ccccc2)c1,107% (active)
2,CN1C[C@@H](CO)O[C@@H](n2cnc3c(N4CCN(CCO)CC4)ncnc32)C1,8.41%
3,COc1cccc(CNc2nc(NCc3ccccc3OC)nc3ccsc23)c1,30.7%
4,Cc1nc2scc(-c3cccs3)c2c(=O)n1N,3.36%
5,CCc1nc2ccc(C(=O)NC3CCN(Cc4ccccc4)CC3)cn2c1N(CC)CCOC,4.85%
6,C/C(CC1CC(C)(C)OC1=O)=N/Nc1nc(-c2ccccc2)cs1 (configuration not stated),-108%
7,O=C(COc1ccc(-n2cnnn2)cc1)Nc1ccccc1Cl,-1.45%
8,O=C(O)c1cc([N+](=O)[O-])c(Nc2cccc3ccccc23)c([N+](=O)[O-])c1,5.86%
9,CCOc1ccc2nc(Cl)c(C3CC(c4ccccc4)=NN3C(=O)c3cccs3)cc2c1 (configuration not stated),55.1% (active)
10,CC1(c2cccc([N+](=O)[O-])c2)CC(C)(C)N(C(=O)c2ccccc2)c2ccccc21 (configuration not stated),34.9%
11,O=C(CSc1nc(Nc2ccccc2)nc(N2CCOCC2)n1)Nc1cc(Cl)ccc1O,86.5% (active)
12,COc1ccc(-c2[nH]ncc2CN(C)Cc2cccnc2)c(F)c1,9.62%
13,NCCCCC(C(=O)O)N(C(=O)OCc1ccccc1)C(=O)OCc1ccccc1 (configuration not stated),5.74%
14,COC(=O)c1ccc2nc(-c3ccc(Cl)cc3)c(Cc3cccc(F)c3)n2c1,-38.1%
15,Cc1ccc(CS(=O)(=O)c2ncc(Cl)c(C(=O)Nc3nnc(C)s3)n2)cc1,98.9% (active)
16,CCCc1cc(=O)[nH]c(SCC(=O)N2C(C)CCCC2C)n1 (configuration not stated),0.43%
17,Cc1nc2c(c(C)nn2-c2ccccc2)c(C)c1C,21.8%
18,CCOC(=O)c1c(-n2cnnn2)sc(C)c1C,-0.91%
19,COc1cccc2sc3cc(NCC[C@@H]4CCCN4C)ccc3c(=O)c12,-254%
20,CCCc1cc(=O)[nH]c(SCC(=O)c2c(N)n(CC(C)C)c(=O)n(C)c2=O)n1,54.7% (active)
21,COc1ccc(OC)c(NC(=O)c2sc3nc(C)cc(C)c3c2N)c1,-12.4%
22,Cc1ccc(NC(=O)Nc2cc(-c3ccccc3)nn2C)cc1Cl,4.66%
23,Nc1cc(=O)c2[nH]cnc2[nH]1,-0.63%
